IL-1B inflam inh = inflammasome signaling inhibition, IL-1 beta readout; THP-1 LPS/ATP IL-1B secretion, AlphaLISA, 16 h; stronger effect = lower value; activity change, % at 57.5 µM; hit rate 4.7% among 360,000; in the data active means activity change below about -50%; inconclusive means mostly about -30% to -49%
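THP-1 cells pretreated 1 hr with compounds (up to 57.5 uM final), then stimulated with LPS (250 ng/mL final) plus ATP (1.25 mM final); secreted IL-1B measured by AlphaLISA after 16 hr, decreased signal indicating inhibition.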
12-LOX inh = blocks human arachidonate 12S-lipoxygenase; P18054; purified 12hLO, xylenol orange hydroperoxide absorbance; Potency, µM (top dose mostly 108 µM), without a hit: at the top dose activity change, negative = inhibition, usual class: inhibitors; hit rate 1.1% among 580,000; further: potency means the concentration at half of the fitted maximal effect
Target sequence (P18054 whole entry, looked up): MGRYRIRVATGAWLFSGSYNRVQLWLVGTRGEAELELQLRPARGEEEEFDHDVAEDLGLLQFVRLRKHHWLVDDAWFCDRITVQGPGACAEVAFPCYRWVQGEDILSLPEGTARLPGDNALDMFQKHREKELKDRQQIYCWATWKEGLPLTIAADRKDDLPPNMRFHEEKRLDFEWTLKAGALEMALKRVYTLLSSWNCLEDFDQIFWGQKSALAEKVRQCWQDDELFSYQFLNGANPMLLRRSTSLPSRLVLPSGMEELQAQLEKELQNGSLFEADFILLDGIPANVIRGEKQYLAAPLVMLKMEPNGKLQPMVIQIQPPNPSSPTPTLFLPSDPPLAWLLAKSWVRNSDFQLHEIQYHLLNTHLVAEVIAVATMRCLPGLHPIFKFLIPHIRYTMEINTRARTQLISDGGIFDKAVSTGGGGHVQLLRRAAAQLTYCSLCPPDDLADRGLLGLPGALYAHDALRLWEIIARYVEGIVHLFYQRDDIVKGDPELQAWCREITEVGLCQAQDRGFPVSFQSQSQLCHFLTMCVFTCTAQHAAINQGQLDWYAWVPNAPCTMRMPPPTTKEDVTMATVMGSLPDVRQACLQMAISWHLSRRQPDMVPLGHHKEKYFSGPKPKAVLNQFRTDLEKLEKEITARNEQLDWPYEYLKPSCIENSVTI
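Purified human 12hLO (150 nM final) in 25 mM Hepes, 0.01% Triton X-100, pH 7.0 was preincubated 15 min at room temperature with compound. Then 40 uM arachidonic acid was added, 30 min. Hydroperoxide was read by Fe-XO absorbance ratio 573/405 nm.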
TDP1 cell noCPT = qHTS for Inhibitors of human tyrosyl-DNA phosphodiesterase 1 (TDP1): qHTS in cells in absence of CPT | DT40 Tdp1-/- hTDP1 cells, no CPT, ATP luminescence, 48 h | Potency, µM (highest dose often 46.2 µM), for inactives: at the highest dose activity change, negative = growth inhibition, hits mostly inhibitors | hit rate 15% among 420,000 | AID 686978, 2013; further: potency means the concentration at half of the fitted maximal effect; nearly all actives have a fitted effect of over 55% in size
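No-CPT arm: Tdp1-/-;hTDP1 DT40 cells (400/well) plus compounds, incubated ≥48 hr at 37 °C. Readout CellTiter-Glo luminescence.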
DT40 TDP1 CPT = DT40-hTDP1 cell growth loss with CPT; Potency, µM (doses to about 46.2 µM), for inactives: at the top dose activity change, negative = growth inhibition, hits mostly inhibitors; AID 686979; chicken DT40 Tdp1-/-;hTDP1 cells + 20 nM CPT, ATP luminescence, 48 h; hit rate 12% among 420,000; further: potency means the concentration at half of the fitted maximal effect; nearly all actives have a fitted effect of over 55% in size
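Chicken DT40 Tdp1-/- cells complemented with human TDP1, 400 cells/well, exposed to compounds plus 20 nM camptothecin for at least 48 h at 37 C; viability read as ATP content by CellTiter-Glo luminescence.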
HT1080-NT tox = kills 2HG-producing HT-1080-NT fibrosarcoma cells; HT-1080-NT fibrosarcoma viability, CellTiter-Glo ATP luminescence, 48 h; Potency, µM (titrated, usually from 46.1 µM), without a hit: top-dose activity, negative = less viability, hits mostly cytotoxic; hit rate 1.6% among 360,000;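 further: NT is the 2HG producing partner of a matched IDH1 knockdown line; potency means the concentration at half of the fitted maximal effect; 0% = DMSO-treated cells and -100% = media-only wells without cells; nearly all actives have a fitted effect of over 55% in size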
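A 48-hour cytotoxicity screen used HT-1080-NT cells plated 2 hours before compound delivery. ATP-based CellTiter-Glo luminescence measured viability, normalized to DMSO and no-cell controls.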
HT1080 IDH1KD tx = kills HT-1080 cells with IDH1 knockdown; HT-1080 IDH1 knockdown viability, ATP luminescence, 48 h; Potency, µM (titrated, usually from 46.1 µM), without a hit: at the highest dose activity, negative = toxicity, usual class: cytotoxic; hit rate 2% among 360,000; AID 686971;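 further: potency means the concentration at half of the fitted maximal effect; 0% = DMSO wells and -100% = cell-free medium wells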
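Using the IDH1-knockdown HT-1080 line run in the same batch and compound series as the NT line, viability after 48 h at 37 °C was determined by CellTiter-Glo luminescence and expressed as % activity.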
Starred values were filed as active, the others as inactive; ? = inconclusive; nt = not tested or not shown; [ ] = another dose, or the depositor's remark. The entries come from a sample that favours hits as a whole. Unless noted, the call rests on the fitted dose curve; in most records, active means well fitted curve in the direction sought with a large enough effect; inconclusive means small, poorly fitted or top-dose-only effect, or another doubt; inactive means no such curve, though single readings can be large; an effect the other way counts as inactive or inconclusive. Unless noted, on the % scale 0 is the no-effect control and ±100 the full control effect.

SMILES | IL-1B inflam inh | 12-LOX inh | TDP1 cell noCPT | DT40 TDP1 CPT | HT1080-NT tox | HT1080 IDH1KD tx
Cc1ccccc1CS(=O)(=O)CCC(=O)NCCCN1CCN(c2ccccc2F)CC1 | -5.2 | 229.5% | ? | ? | -9.2% | -11.3%
COCCNC(=O)c1cccc(OC2CCN(Cc3ccc(Cl)c(F)c3)CC2)c1 | -53.3* | -22.8% | ? | ? | -24.0% | -11.7%
O=C1CC(c2ccccc2)N(C(=O)CC2CCCC2)CCCCCN1 (stereo not drawn) | nt | 24.2% | nt | nt | nt | nt
CCN(CC)CCn1c(=N)n(CCO)c2ccccc21 | -1.0 | -6.6% | -13.3% | -17.4% | 12.2% | 6.0%
Cc1ccc2c(C)c(CCC(=O)Nc3ccc(Cl)cc3)c(=O)oc2c1 | nt | -4.6% | nt | nt | nt | nt
O=C(N/N=C/c1ccc(O)cc1)c1csc2c1CCCC2 | -61.9* | 2.5% | ? | 15.8% | -17.3% | -17.8%
O=C(CNC(=O)c1ccccc1F)N/N=C/c1cc(Br)ccc1OC(=O)/C=C/c1ccco1 | 70.7 | -20.4% | 5.17µM* | 3.66µM* | -41.4% | 4.61µM*
Cc1c(C(C)NC(=O)c2ccc(=O)[nH]c2)cnn1-c1cccc2ccccc12 (stereo not drawn) | nt | 0.0% | nt | nt | nt | nt
CC(Oc1cccc(Cl)c1)C(=O)Nc1ccc(N2CCOCC2)cc1N1CCOCC1 (stereo not drawn) | -23.8 | 2.8% | 13µM* | ? | -25.6% | -1.7%
CCCC1NC(=O)c2cccnc2-n2c1nc1ccc(OC)cc1c2=O (stereo not drawn) | -5.2 | -29.4% | -0.6% | 10.0% | 2.2% | -1.8%
CCNc1nc(NCC)nc(N/N=C/c2ccc(O)c(O)c2)n1 | 19.3 | -5.5% | -4.4% | 23.1µM* | -4.0% | -7.3%
CCCCN(CC)C(=O)c1nn(-c2ccc(OC)cc2)c(=O)c2c1c1ccccc1n2C | nt | -18.7% | 23.1µM* | ? | nt | nt
Cc1ccc(Cc2c(-c3ccc(Cl)cc3)nc3cc(C)ccn23)cc1 | -6.3 | ? | 18.4µM* | ? | 4.9% | 7.8%
CC(=O)Nc1ccc(NC(=O)c2cc(C)nc3ccccc23)cc1 | nt | 5.3% | nt | nt | nt | nt
O=C(OCc1cccc(Cl)c1)c1cc(Cl)c[nH]1 | nt | -20.2% | nt | nt | nt | nt
CCc1nc2ccc(C(=O)Nc3cccc(OCC(=O)N(C)C)c3)cn2c1N(C)Cc1ccc(OC)cc1 | -12.2 | -3.8% | 18.4µM* | 23.1µM* | ? | -16.7%
COc1ccc(-c2coc3c(CN4CCCCC4C)c(O)ccc3c2=O)cc1 (stereo not drawn) | -6.2 | 10.6% | 18.4µM* | 6.51µM* | -2.6% | 7.3%
CCCN(CCC)CC(O)Cn1cc(/C=C/C(=O)c2ccc(OCC)cc2)c2ccccc21 (stereo not drawn) | nt | ? | 5.17µM* | 5.8µM* | nt | nt
O=C(CSc1cccc[n+]1[O-])Nc1cc2c(cc1Cl)C(=O)c1ccccc1C2=O | -6.0 | ? | ? | 20.6µM* | -2.9% | -2.1%
COCC(=O)N1CCN2C(=O)N(CC(N)=O)C(=O)[C@@H]2C1 | nt | -0.7%[176 µM] | nt | nt | nt | nt
Cc1cc(Nc2cccc(F)c2)nc(NCc2ccccc2)n1 | -101.9* | ? | 5.8µM* | 4.11µM* | ? | ?
COC(=O)[C@@]12C[C@@H](CC(=O)NCC34CC5CC(CC(C5)C3)C4)C(=O)N(Cc3cccc4ccccc34)C1=CCC(C)(C)C2 | -21.0 | -16.4% | ? | ? | -22.3% | -11.9%
O=C(Cc1ccc([N+](=O)[O-])cc1)NCCc1c[nH]c2ccccc12 | nt | -0.4% | nt | nt | nt | nt
O=C(NC1CC1)c1ccc2c(c1)N(Cc1ccc(Cl)cc1)CCS2 | -17.1 | 12.3% | ? | ? | -7.6% | -20.0%
O=C(N/C=N/OCc1ccc(Cl)cc1Cl)NOCc1ncc(C(F)(F)F)cc1Cl | -14.0 | ? | 14.6µM* | ? | ? | 25.9µM*
SMILES | IL-1B inflam inh | 12-LOX inh | TDP1 cell noCPT | DT40 TDP1 CPT | HT1080-NT tox | HT1080 IDH1KD tx
CC(=O)Nc1ccc2nc(-c3cc(C)ccc3C)[nH]c2c1 | nt | -7.1% | 3.26µM* | 3.26µM* | nt | nt
Cc1ccc(C(=O)Nc2cccc(C(F)(F)F)c2)cc1Nc1ccccn1 | 27.0 | ? | 16.4µM* | 20.6µM* | 4.0% | -1.4%
CC(=O)c1ccc2c3c(cccc13)CC2 | 3.8 | 0.0% | -14.5% | 2.9% | 13.2% | 6.4%
Cc1cc(-n2c(C)cc(C(=O)COc3ccc4ccc(=O)oc4c3)c2C)no1 | -7.6 | 0.1% | ? | ? | -5.1% | -1.0%
CCCOC(=O)c1nn(-c2ccccc2)c(=O)c2ccccc12 | nt | 15.7% | nt | nt | nt | nt
CC1=NN(c2ccccc2)C(=O)/C1=C\c1cc(C)n(C)c1C | -2.4 | 0.3% | -26.1% | -10.2% | -1.3% | 3.2%
COc1ccccc1C(=O)N1CCN(c2cccc(Cl)c2)CC1 | 47.0 | 6.4% | 1.64µM* | 1.84µM* | 2.59µM* | 2.59µM*
COC(=O)c1cc(=O)n(Cc2ccc(OC)c(OC)c2)c(=Nc2ccc(F)cc2)s1 | -22.8 | -0.4% | 14.6µM* | 16.4µM* | ? | -15.7%
O=C(/C=C/c1ccc(Cl)cc1Cl)c1nc2ccccc2[nH]1 | -4.7 | 0.0% | ? | 11.6µM* | ? | ?
Cc1cccc(NC(=O)CCN2CCN(Cc3cccc4ccccc34)CC2)c1 | nt | 28.2µM* | nt | nt | nt | nt
O=C1CN(S(=O)(=O)c2cccc(Cl)c2Cl)c2ccccc2N1 | -2.2 | -54.5% | -12.5% | -13.3% | 16.1% | 1.1%
Fc1ccccc1-c1nnc(SCc2ccccc2Br)n1C1CC1 | nt | -1.3% | nt | nt | nt | nt
C/C(=N/NC(N)=S)C1=CC(C)(C)CCC1 | nt | 6.31µM* | nt | nt | nt | nt
CC(=O)Oc1cc2c(c(C)c1OC(C)=O)CC=C1[C@@]2(C)CC[C@@]2(C)[C@H]3C[C@](C)(C(=O)O)CC[C@]3(C)CC[C@]12C | nt | -25.0% | nt | nt | nt | nt
CC(C)NC(=O)/C(C#N)=C/c1c[nH]c2ccccc12 | nt | -61.0% | nt | nt | nt | nt
COCCNC(=O)c1ccccc1N(Cc1ccccc1)S(=O)(=O)c1ccc(C)cc1 | 7.3 | -7.2% | -18.2% | -16.0% | -16.3% | -10.4%
O=C(NCCc1c[nH]c2ccc(Cl)cc12)c1ccccc1F | nt | -5.1% | nt | nt | nt | nt
CCOC(=O)C1=C(CS(=O)(=O)c2ccc(C)cc2)NC(=O)NC1c1ccc(C(C)C)cc1 (stereo not drawn) | nt | -18.5% | 11.6µM* | 18.4µM* | nt | nt
COc1ccc(NC(=O)C(c2ccc(C#N)cc2)n2c(=O)c(-c3ccco3)nc3ccccc32)cc1 (stereo not drawn) | -13.1 | ? | -28.0% | -17.7% | -13.3% | -20.1%

High-throughput results (PubChem BioAssay)
